Data taken from PubChem BioAssay (NCATS).
Results filed as inconclusive are left out. Active and inactive are the calls of the source. The call rests on the fitted dose curve.

The molecules below were run against Vitamin D3 receptor (Homo sapiens) (UniProt P11473) (assay: qHTS assay for small molecule agonists of vitamin D receptor signaling (AID 588543)). Details: HEK293T VDR-UAS-bla, beta-lactamase ratio, 16 h; series mostly up to 76.8 µM.
Vitamin D3 receptor (Homo sapiens), sequence (P11473 whole entry, looked up): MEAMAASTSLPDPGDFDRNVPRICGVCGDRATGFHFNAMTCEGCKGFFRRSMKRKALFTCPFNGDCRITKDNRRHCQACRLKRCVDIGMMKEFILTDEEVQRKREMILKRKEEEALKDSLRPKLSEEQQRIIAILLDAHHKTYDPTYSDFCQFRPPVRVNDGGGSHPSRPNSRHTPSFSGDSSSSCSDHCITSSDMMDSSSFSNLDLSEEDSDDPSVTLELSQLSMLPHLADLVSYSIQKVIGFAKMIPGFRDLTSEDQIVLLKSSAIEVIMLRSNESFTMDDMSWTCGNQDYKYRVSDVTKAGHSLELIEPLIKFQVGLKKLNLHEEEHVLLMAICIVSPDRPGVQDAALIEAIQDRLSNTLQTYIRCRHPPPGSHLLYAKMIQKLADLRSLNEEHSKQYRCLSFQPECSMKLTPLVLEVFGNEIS
Excerpt: NIH Chemical Genomics Center [NCGC]
U.S. Environmental Protection Agency [EPA]
National Institutes of Environmental Health Sciences [NIEHS]
National Toxicology Program [NTP]
The Vitamin D receptor (VDR) is a member of nuclear hormone receptor superfamily and it plays a critical role in calcium homeostasis and bone metabolism. It plays a role in inducing cell differentiation, inhibiting cell growth and in thrombogenicity. So, VDR that mediates these effects represents a pharmacological target in prevention and treatment of hyperproliferative malignancies, such as cancer and psoriasis, cardiovascular, immunological, inflammatory and renal diseases etc.
NCGC Assay Protocol Summary
Using a beta-lactamase reporter-gene under control of Vitamin D receptor (VDR) response element, a cell-based assay [GeneBLAzer (VDR -UAS-bla assay developed by Invitrogen] was used to measure VDR ligands signaling. GeneBLAzer VDR -UAS-bla HEK293T cells were used with assay medium containing 2% charcoal-stripped FBS. The assay was performed in clear bottom black Greiner 1536-well plates. 1-alpha,25-Dihydroxy vitaminD3 was used as a positive control in the screen. Library compounds were measured for their ability to stimulate the reporter gene activity. Compounds were screened in a titration series in 1536-well format. The fluorescence intensity (405 nm excitation, 460/530 nm emission) was measured using an EnVision plate reader. Data was normalized relative to 1-alpha,25-Dihydroxy vitaminD3 control (50 nM, 100%) and DMSO only wells (basal, 0%). Concentration-response titration points for each compound were fitted to the Hill equation yielding concentrations of half-maximal stimulation (EC50) and maximal response (efficacy) values.
qHTS protocol for VDR beta-lactamase assay in agonist mode
[Step] [Parameter] [Value] [Description]
1. Reagent; 6 uL; 2000 cells/well
2. Incubation; 37 C for 5 hrs
4. Controls (1-alpha,25-Dihydroxy vitaminD3); 23 nL,
- Final concentrations of 50 nM and 15 nM in two columns
5. Incubation; 37 C for 16 hrs
6. Detection reagent; 1 uL of CCF4-dye
7. Incubation; RT for 2 hrs
8. Detection; Fluorescence; Envision plate reader
In the case of `Cc1ccnc2c1NC(=O)c1cccnc1N2C1CC1`, the outcome is reported as “inactive”.
For `S=P(N1CC1)(N1CC1)N1CC1`, the outcome was “inactive”.
With `COc1ccc2cc3[n+](cc2c1OC)CCc1cc2c(cc1-3)OCO2` the outcome was “inactive”.
With `CCc1cc(C(N)=S)ccn1` the outcome was “inactive”.
`CC(=O)CC(c1ccccc1)c1c(O)c2ccccc2oc1=O` (centres undefined) was tested, and the outcome was “inactive”.
In the case of `CC[C@H](C)C(=O)O[C@H]1C[C@@H](C)C=C2C=C[C@H](C)[C@H](CC[C@@H]3C[C@@H](O)CC(=O)O3)[C@H]21`, the outcome is reported as “inactive”.
With `C[C@]12C=CC(=O)C=C1CC[C@@H]1[C@@H]2C(=O)C[C@@]2(C)[C@H]1CC[C@]2(O)C(=O)CO` the outcome was “inactive”.
`OC(Cn1cncn1)(Cn1cncn1)c1ccc(F)cc1F` was tested, and the outcome was “inactive”.
With `NNC(=O)c1ccncc1` the outcome was “inactive”.
`CC(=O)[C@H]1CC[C@H]2[C@@H]3CCC4=CC(=O)CC[C@]4(C)[C@H]3CC[C@]12C` was tested, and the outcome was “inactive”.
In the case of `N=C(N)c1ccc(OCCCCCOc2ccc(C(=N)N)cc2)cc1`, the outcome is reported as “inactive”.
With `Cc1nnc(NS(=O)(=O)c2ccc(N)cc2)s1` the outcome was “inactive”.
`Cc1cc(NS(=O)(=O)c2ccc(N)cc2)no1` was tested, and the outcome was “inactive”.
In the case of `CN(C)c1ccc(C(=C2C=CC(=[N+](C)C)C=C2)c2ccc(N(C)C)cc2)cc1`, the outcome is reported as “inactive”.
